A short description of this test: chemical genetic growth profiling, strain panel (AID 1159580).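 Also: tested at 20 µM; growth read once vehicle control cultures reached saturation at 30 °C; 1 = growth at the plate median or of vehicle wells; lower values mean less growth of the strain.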 Particulars: S. cerevisiae deletion strains, growth OD.
The mark [1] stands for this setting: locus YAL040C, strain CLN3, active compounds read low.
The mark [2] stands for this setting: locus YCL061C, strain MRC1 (second series), active compounds read low.
Where [3] appears, read: locus YDR363W, strain ESC2, active compounds read low.
The mark [4] stands for this setting: locus YER002W, strain NOP16, active compounds read low.
The mark [5] stands for this setting: locus YMR307W, strain GAS1, active compounds read low.
[6] abbreviates: locus YNL175C, strain NOP13, active compounds read low.
Setting [7] is: locus YNL197C, strain WHI3, active compounds read low.
The mark [8] stands for this setting: locus YNL224C, strain SQS1, active compounds read low.
[9] abbreviates: locus YOR083W, strain WHI5 (second series), active compounds read low.
[10] abbreviates: locus YPL055C, strain LGE1, active compounds read low.
[11] abbreviates: locus YGR229C, strain SMI1, active compounds read low.
Where [12] appears, read: locus YJR075W, strain HOC1, active compounds read low.
[13] abbreviates: locus YNL128W, strain TEP1, active compounds read low.
The mark [14] stands for this setting: locus YNL153C, strain GIM3, active compounds read low.
Where [15] appears, read: locus YPL241C, strain CIN2, active compounds read low.

Molecules are shown by their SMILES. Hit rate of the full screen: of about 5,500 compounds, about 2,000 (36%) were called active. Not shown: some 18% with an inconclusive outcome. The list shows a part of the results. Values without a mark were called inactive. Rule as the data show it: active = normalized growth mostly below about 0.91 (no sharp cut-off); inconclusive = no clear call, values can overlap the other calls; inactive = mostly above about 0.92.

Take `C=CCN1C[C@@H](C)N([C@H](c2ccc(C(=O)N(CC)CC)cc2)c2cccc(OC)c2)C[C@@H]1C`: the normalized growth is, setting by setting: under setting [1], 1.04; under setting [2], 1; under setting [3], 0.992; under setting [4], 0.999; under setting [5], 1.03; under setting [6], 0.995. Also, the normalized growth reads like this: under setting [7], 1.01; under setting [8], 1.02; under setting [9], 1.02; under setting [10], 1.01.

On to `CP(=O)(O)C1=CCNCC1`, for which the normalized growth is, setting by setting: (locus YAL013W, strain DEP1, active compounds read low) 1.03; under setting [1], 1; under setting [2], 1; under setting [3], 0.997; under setting [4], 0.997; under setting [11], 1.02. For the same compound, the normalized growth under setting [12] is 1.01; the normalized growth under setting [5] was 1; the normalized growth under setting [13] was 0.996; the normalized growth under setting [14] was 0.999; the normalized growth under setting [6] is 1.01; the normalized growth under setting [7] is 1.02. Also, the normalized growth runs as follows: under setting [8], 1.01; (locus YNL322C, strain KRE1, active compounds read low) 1.01; under setting [9], 0.987; under setting [15], 1.

As for `O=c1onc2cnc3ccccc3n12`, the normalized growth under setting [1] is 0.984; the normalized growth under setting [2] is 0.983; the normalized growth under setting [3] is 0.893; the normalized growth under setting [4] is 1; the normalized growth under setting [11] is 0.939; the normalized growth under setting [12] is 0.958. The normalized growth is, setting by setting: under setting [5], 0.977; under setting [13], 0.967; under setting [14], 0.777 (active); under setting [6], 0.999; under setting [7], 0.989; under setting [8], 0.987. For the same compound, the normalized growth was 0.961 under setting [9], 0.801 (active) under setting [10] and 0.999 under setting [15].

For the origin of these results see PubChem BioAssay AID1159580 (chemical genetic matrix, 2015).
